Hit rate of the full screen: of about 390,000 compounds, about 4,000 (1%) were called active. About 4% were inconclusive and are not listed. Calls follow the shape of the dose curve; as a rule, active = well fitted inhibition curve with a large enough effect; inconclusive = small, poorly fitted or top-dose-only effect; inactive = no such curve, though single readings can be large or run the other way. What follows is part of a selection rich in actives, with near analogues and random picks from the rest. Where a call stands in place of a potency, no number is given.
Potency is read from the fitted curve at half-maximal effect.

Chain of Thioredoxin reductase 1, cytoplasmic (Rattus norvegicus) (O89049 whole entry, looked up): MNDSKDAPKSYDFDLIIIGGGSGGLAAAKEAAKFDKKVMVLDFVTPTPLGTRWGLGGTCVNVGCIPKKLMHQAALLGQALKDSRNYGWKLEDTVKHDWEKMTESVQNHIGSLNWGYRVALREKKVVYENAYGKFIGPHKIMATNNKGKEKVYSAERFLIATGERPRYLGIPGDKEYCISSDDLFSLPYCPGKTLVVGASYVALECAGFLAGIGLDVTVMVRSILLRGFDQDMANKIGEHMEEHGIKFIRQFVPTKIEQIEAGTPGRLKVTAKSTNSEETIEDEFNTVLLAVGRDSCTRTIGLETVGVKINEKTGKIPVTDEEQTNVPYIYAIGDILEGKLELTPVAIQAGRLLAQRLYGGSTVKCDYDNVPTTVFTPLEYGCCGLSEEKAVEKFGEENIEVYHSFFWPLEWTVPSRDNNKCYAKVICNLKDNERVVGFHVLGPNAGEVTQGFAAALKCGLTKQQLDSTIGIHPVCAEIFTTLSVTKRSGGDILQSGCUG

The assay has as its target Thioredoxin reductase 1, cytoplasmic (Rattus norvegicus) (UniProt O89049). In words: qHTS Assay for Inhibitors of Mammalian Selenoprotein Thioredoxin Reductase 1 (TrxR1): qHTS. Also: nearly all actives have a fitted effect of over 65% in size. To be noted: recombinant rTrxR1, NADPH fluorescence consumption, selenite substrate; series mostly up to 114 µM. The source says:
The selenoprotein thioredoxin reductase (TrxR; EC 1.8.1.9) is a FAD containing homodimeric pyridine nucleotide-disulfide oxidoreductase with many cellular roles. Together with NADPH and its prime substrate thioredoxin (Trx), the enzyme forms the core of the Trx system. The mammalian Trx system exerts a wide spectrum of functions including redox regulation, antioxidant defense, regulation of transcription factors as well as support of cell growth and replication. Many of these functions involve the reduction of Trx, which may subsequently reduce a number of different substrates including ribonucleotide reductase, peroxiredoxins or NFkB. Mammalian TrxR itself also has a broad substrate specificity, reducing both protein and non-protein substrates, including low molecular weight compounds such as dehydroascorbate, lipoic acid, ubiquinone, and juglone. In addition, several drugs in clinical use for anticancer treatment are indeed known to target TrxR1.
This BioAssay is a validation of an NADPH fluorescence-based, dual-purpose qHTS rTrxR1 assay designed to find potential inhibitors and substrates of rTrxR1. For this particular BioAssay, actives are potential inhibitors. See related BioAssay for substrate data deposition.
NIH Molecular Libraries Probe Production Network [MLPCN]
NIH Chemical Genomics Center [NCGC]
Assay Provider: Elias Arner, Karolinska Institute
Assay protocol: 2 uL of reagents (buffer in column 4 as negative control and 90 nM rTrxR1 in columns 1-3 and 5-48) were dispensed into Greiner black solid-bottom 1,536-well assay plates, followed by 1 uL of NADPH (400 uM final concentration) to each well. The plates were centrifuged at 1000 rpm for 15 seconds and subsequently incubated for 5 min at room temperature (~22 deg C) to allow for rTrxR1 reduction. Compounds (23 nL) were then transferred via Kalypsys pin tool equipped with 1536-pin array (10 nL slotted pins, V&P Scientific, San Diego, CA). In addition, a duplicate 2-fold serial dilution of the control compounds auranofin, a known gold-based TrxR1 inhibitor, and juglone (5-hydroxy-1,4-naphthoquinone), a natural TrxR1 substrate, were pin-transferred to columns 2 and 3, respectively. After incubation for 15 min at room temperature (~22 deg C), 1 uL of selenite (400 uM final concentration) were dispensed to each well. The plate was immediately transferred to a ViewLux high-throughput CCD imager (PerkinElmer), wherein kinetic measurements of NADPH fluorescence (Ex 340 nm, Em 450 nm) were acquired (8 minute kinetic read, see Table 1). Read 1 was utilized to assess the capacity of a compound to serve as an rTrxR1 substrate, i.e. a decrease in NADPH fluorescence compared to the no-compound background is an indication of a substrate behavior for that particular compound. For inhibitory activity of a compound, delta values, computed as the difference in fluorescence intensity between the first and last reads of an 8-minute time kinetic window, were used. All reagents were diluted in an assay buffer consisting of 50 mM Tris-HCl, pH 7.5, 2 mM EDTA, and 0.01% Tween-20.
Throughout the screen, reagent bottle and all liquid lines were made light-tight to minimize reagent degradation. All screening operations were performed on a fully integrated robotic system (Kalypsys, San Diego, CA) containing one RX-130 and two RX-90 anthropomorphic robotic arms (Staubli, Duncan, SC). Library plates were screened starting from the lowest and proceeding to the highest concentration, and a 'double-pinning' step of the highest concentration was required to access higher concentrations of compounds. Vehicle-only plates, with DMSO being pin-transferred to the columns 5-48, were inserted uniformly at the beginning and the end of each library in order to monitor and record any shifts in the background, which can be affected by reagent dispensers or loss in enzyme activity over time. […]
On the technique in general: qHTS replaces the single test concentration by a dilution series.
On to `CCOC(=O)c1ccc(NC2=CC(c3ccc(OCC)cc3)N(c3ccc(C(=O)OCC)cc3)C2=O)cc1` (centres undefined), for which the Potency result was “inactive”.

On to `COc1ccc(CCNC(=O)c2nn(C)c3c2CSc2ccccc2-3)cc1OC`, for which the Potency result is “inactive”.

On to `COc1cccc(N(CC(=O)NCCSc2ccccn2)S(C)(=O)=O)c1`, for which the Potency entry was “inactive”.

For `CC(=O)NC(CC(=O)Nc1nc(-c2ccccc2)c(C(C)=O)s1)c1ccccc1` (centres undefined), the Potency result was “inactive”.

In the case of `Cc1ccccc1-n1nc(C)c2cc(C(=O)NC3CC3)sc21`, the Potency result was “inactive”.

On to `Cc1ccc(CCNC(=O)c2ccc3c(c2)N(Cc2cc(C)ccc2C)C(=O)c2ccccc2S3=O)cc1` (centres undefined), for which the Potency entry was “inactive”.

As for `C1=C(N2CCOCC2)/C(=C/c2nc3ccccc3[nH]2)CC1`, the Potency is 15.8 µM (active).

With `Clc1ccccc1CSc1nncn2c1cc1occc12`, the Potency entry was “inactive”.

Turning to `CCOc1ccc(C(=O)N2CCN(CCc3ccccn3)CC2)cc1`, the Potency entry is “inactive”.

As to `COc1ccc(C(CCN2CCOCC2)c2c(OC)cc(OC)c3c2OC(=O)CC3c2ccc(OC)cc2)cc1` (centres undefined), the Potency result is “inactive”.

With `Brc1ccc(C2=CC(c3ccco3)n3ncnc3N2)cc1` (centres undefined), the Potency is 39.8 µM (active).

`CCc1ccc(OCCCn2c(CCCNC(=O)C3CCCCC3)nc3ccccc32)cc1`: the Potency result was “inactive”.

As for `COc1ccccc1/C=C/c1nc(C#N)c(NC(C)c2ccccc2)o1` (centres undefined), the Potency result is “inactive”.

Take `COc1cccc(N2CCN(C3CC(=O)N(c4ccc(Cl)cc4)C3=O)CC2)c1` (centres undefined): the Potency entry was “inactive”.

As for `CCOc1ccc(C2CC(=O)c3c([nH]c(C(=O)OCc4ccccc4)c3C)C2)cc1` (centres undefined), the Potency result is “inactive”.

Consider `COc1ccc(CCC(=O)NCCc2csc(-c3ccc(Cl)cc3)n2)cc1`, for which the Potency result was “inactive”.

With `Cc1cc(-c2n[nH]c(=S)n2-c2ccc(C)c(C)c2)no1`, the Potency entry was “inactive”.

As for `O=C(Cn1cc(SCc2cccc(Cl)c2)c2ccccc21)N1CCCCC1`, the Potency result was “inactive”.

Regarding `COc1ccccc1-n1c(=S)[nH]c2c(sc(=S)n2-c2ccc(C)cc2C)c1=O`, the Potency entry is “inactive”.

For `CCCCOc1ccc(CN2C(=O)C(=O)c3cc(Br)cc(C)c32)cc1OC`, the Potency entry was “inactive”.

In the case of `COc1ccccc1NC(=O)CSc1nnc(-c2ccoc2C)n1CCc1ccccc1`, the Potency entry was “inactive”.

Turning to `CCOC(=O)c1c(NC(=O)c2cc(CC)on2)sc(C(C)=O)c1C`, the Potency entry is “inactive”.

In the case of `COc1ccc(C)cc1-n1c(-c2ccc(C)cc2)cc2c1CC(C)(C)CC2=O`, the Potency entry is “inactive”.

Regarding `C=CCNC(=O)c1ccc2nc(-c3ccco3)c(-c3ccco3)nc2c1`, the Potency is 7.94 µM (active).

In the case of `CCCCCCCNc1ccc(/C=C/c2ccnc3ccccc23)cc1`, the Potency entry was “inactive”.

As for `COc1cc(NC(=O)CN2CCN(S(=O)(=O)c3ccc(Br)cc3)CC2)cc(OC)c1`, the Potency result was “inactive”.

Turning to `CCOC(=O)N1CCc2c(sc(NCc3cccc(F)c3)c2C(=O)Nc2ccccc2OCC)C1`, the Potency result was “inactive”.

Turning to `COc1cc(COCC(O)CN2CCN(Cc3ccc4c(c3)OCO4)CC2)cc(OC)c1OC` (centres undefined), the Potency result was “inactive”.

Regarding `Cc1cccc(C(=O)Nc2ccc(S(=O)(=O)N3CCCCC3c3cccnc3)cc2)c1` (centres undefined), the Potency entry is “inactive”.

Consider `Cc1cc2[nH]ncc2cc1NC(=S)NC(=O)c1ccccc1`, for which the Potency is 7.08 µM (active).

As to `COc1ccc(-c2c3c(=O)n(C)c(=O)n(C)c3c3c(C)nc4ccccc4n23)cc1`, the Potency result was “inactive”.

For the compound `CC1(C)C(=O)Nc2ccccc2N1C(=O)COC(=O)Cn1cnc2ccccc2c1=O`, the Potency result is “inactive”.

On to `ClC/C=C/C[n+]1ccccc1Cl`, for which the Potency result was “inactive”.

As for `c1ccc(C2CNCc3c2ccc2ccccc32)cc1` (centres undefined), the Potency was 79.4 µM (active).

Regarding `Cc1ccc(-c2nn(-c3cccc(F)c3)cc2CNCCc2ccncc2)o1`, the Potency entry was “inactive”.

Take `COc1ccc(OC)c(CNC(=O)c2c3c(nc4ccccc24)C(=O)N(C2CCCCC2)C3)c1`: the Potency entry is “inactive”.

As to `CC(C)(C)n1nnnc1C(c1ccc2ncccc2c1)N1CCSCC1` (centres undefined), the Potency result was “inactive”.

`O=C(NC(=S)Nc1ncccn1)c1ccccc1Br`: the Potency entry was “inactive”.

In the case of `Cc1ccc(C)n1-c1ccncc1`, the Potency entry is “inactive”.

On to `Cc1cc2c(cc3c(SCc4nc(-c5ccccc5)oc4C)nnc(C)n32)o1`, for which the Potency result was “inactive”.

With `Cc1ccccc1-c1nc(CS(=O)(=O)CC(=O)NC(C)c2ccccc2)c(C)o1` (centres undefined), the Potency entry is “inactive”.

Turning to `CCOC(=O)c1ccc(NC(=O)c2c(NCc3cccc(OC)c3)sc3c2CCC3)cc1`, the Potency result was “inactive”.

Turning to `Oc1ccc(Cn2cc[nH]c2=S)cc1`, the Potency result was “inactive”.

For `O=C(Nc1nc(-c2ccco2)c(-c2ccco2)s1)c1ccco1`, the Potency is 28.2 µM (active).

Turning to `O=C(Nc1ccccc1)c1ccccc1OCc1ccccc1`, the Potency entry was “inactive”.

With `CCOCCCNC(=O)c1c(NC(=O)c2nc(SC)ncc2Cl)sc2c1CCCC2`, the Potency result was “inactive”.

For `O=C(CN1CCN(S(=O)(=O)c2cc(Cl)ccc2Cl)CC1)c1ccc(O)c(O)c1`, the Potency was 44.7 µM (active).

Turning to `Cc1ccc(-c2nn(-c3ccccc3)cc2CN(Cc2ccccc2)C(=O)CCC(=O)O)o1`, the Potency is 39.8 µM (active).

For the compound `Cc1ccc2ccc3c(c2n1)NS(=O)(=O)c1ccccc1-3`, the Potency entry is “inactive”.

The values are drawn from PubChem BioAssay AID588453 (National Center for Advancing Translational Sciences (NCATS), 2011).
